This is an account of results in PubChem BioAssay AID924 (National Center for Advancing Translational Sciences (NCATS), 2007).

Out of some 130,000 compounds screened, about 1,200 (0.92%) were called active. Another 3% or so got no clear call; they are omitted. This excerpt belongs to a sample that is enriched for actives. A number with no mark means an inactive call. Calls come from the whole dose curve; as a rule, active = well fitted cell-killing curve with a large enough effect; inconclusive = small, poorly fitted or top-dose-only effect; inactive = no such curve, though single readings can be large or run the other way.
Potency is the fitted concentration of half-maximal effect.

A short description of this experiment: qHTS Screen for Compounds that Selectively Target Cancer Cells with p53 Mutations: Cytotoxicity of p53ts Cells at the Permissive Temperature.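 For activity change, negative = cytotoxicity: 0% = DMSO and -100% = full killing by reference compound.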 Note: nearly all actives have a fitted effect of over 55% in size. The following applies: H1299-p53A138V at 32C, ATP luminescence viability, 24 h; series mostly up to 46.1 µM; activity change, negative = cytotoxicity: at the top concentration. The source says: NIH Chemical Genomics Center [NCGC] NIH Molecular Libraries Screening Centers Network [MLSCN] MLSCN Grant: 1 X01 MH079844-01 Assay Submitter (PI): Dr. SUN, YI, University of Michigan NCGC Assay Overview: Synthetic Lethal Screen for Compounds to Kill Cancer Cells with p53 Mutation. Tumor suppressor gene p53 serves as a major cellular barrier against tumorigenesis. […] The goal of this screening is to identify small molecule probes that selectively kill cancer cells with mutations in p53. This screening was carried out using two lines of H1299 lung cancer cells. The H1299-p53 A138V line express a temperature sensitive p53 mutant (p53ts) in which the mutant p53 protein (A138V) is in the mutant confirmation when grown at 39C (the nonpermissive temperature) and in the wild type conformation when grown at 32C (the permissive temperature). A H1299-neo line (p53 null) grown at both 39C and 32C were used as counter-screens to filter out false positive associated with temperature shifting. The small molecular compounds that selectively target mutant p53-containing cancer cells were selected as candidate probes for further study. A cytotoxicity assay based on the measurement of ATP contents in cells was used in this screen. Concentration-responses of all the compounds in the library collection were determined in qHTS using the cell lines and temperature conditions as above.
NCGC Assay Protocol Summary: Both the H1299-p53A138V and H1299-neo cell lines were provided by Dr.Yi Sun, a PI at the University Michigan. The cells were maintained and cultured at 37C. The resuspended frozen cells were used to plate the cells in the 1536-well assay plates at a density of 600 cells per well in 5 ul medium. The assay plates with the cells were incubated at 37C for 16 to 30 hours before the experiments. The library compounds in DMSO solution were added to the cells in assay plates and incubated 24 hours at 39C (for mutant p53 conformation) or 32C (for normal p53 conformation as control). An ATP_lite assay kit (PerkinElmer) was used to determine the cell viability. Tomaxifen (100uM) was used as the positive control for cell killing. Data were normalized to the controls for basal activity (DMSO only) and 100% killing (100uM tamoxifen). AC50 values were determined from concentration-response data modeled with the standard Hill equation. P53 assay protocol: 1. Reagent; 5 uL H1299-p53A138V or H1299-neo cell cells/well 2. Time; overnight; 37C incubation 3. Compounds; 23 nL; 5.9 nM to 46 uM 4. Controls; 23 nL; Tamoxifen 100 uM 5. Time; 24 hr; 37C incubation 6. Reagent; 3 uL; ATP_Lite reagent 7. Time; 20 min; Room Temperature 8. Detection; Luminescence; Viewlux plate reader Keywords: p53, synthetic lethal, cancer, cell viability, cytotoxicity, H1299 cell line, luminescence, MLSMR, MLSCN, NIH Roadmap, qHTS, NCGC
(In general: Quantitative high-throughput screening tests each substance at several concentrations.)
Turning to `COc1ccc(C)cc1N(C)C(=O)c1c(C)oc2ncnc(N3CCOCC3)c12`, the “activity change, negative = cytotoxicity” value is 4.57%.
On the same count and under the same terms, under `CC(C)(C)c1ccc(C(=O)NCC(c2ccc(Cl)cc2)N2CCOCC2)cc1` (stereo unspecified) stands 16.9%.
Take `COc1ccc(CNC(=O)CC2Oc3ccc(C)cc3NC2=O)cc1` (stereo unspecified): the “activity change, negative = cytotoxicity” value is 9.45%.
On to `Fc1ccc2nc(N3CCCCC3)sc2c1`, for which the “activity change, negative = cytotoxicity” value is -9.36%.
For the compound `O=C(NCc1ccc2c(c1)CCN2C(=O)c1ccccc1)Nc1cc(F)ccc1F`, the “activity change, negative = cytotoxicity” value was 3.25%.
As for `Cc1cccc(-n2ncc3c(N4CCc5ccccc54)ncnc32)c1`, the “activity change, negative = cytotoxicity” value was -4.6%.
The same measure, in the same setting: under `CCCCOc1ccc(NC(=O)c2cc3c(n(-c4ccc(Cl)cc4)c2=O)CCCC3=O)cc1` stands -1.65%; under `COC(=O)c1nc2ccccc2s1`, 3.09%.
As for `C=CC(=O)c1ccc2ccccc2c1`, the Potency was 12.6 µM (active).
On the same count and under the same terms, for `CC(C)c1ccc(-c2nn[nH]n2)cc1` the value was 12.6 µM (active).
With `CCC(=O)N1c2ccccc2CC1C(=O)N1CCN(c2cccc(OC)c2)CC1` (stereo unspecified), the “activity change, negative = cytotoxicity” value is 1.92%.
Turning to `COc1ccc(N2C(=O)CSC23C(=O)N(Cc2cccc(F)c2)c2ccccc23)cc1Cl` (stereo unspecified), the “activity change, negative = cytotoxicity” value is 9.15%.
Same read-out and setting: under `COc1ccccc1CN1CCC(CNC(=O)c2cnn(-c3ccccc3Cl)c2C2CCN(C(=O)OC(C)(C)C)CC2)CC1` stands 1.28%.
Consider `CC(=O)Nc1cccc(NC(=O)CSc2cn(CC(=O)N3CCCC3)c3ccccc23)c1`, for which the “activity change, negative = cytotoxicity” value was -2.57%.
As for `CCOC(=O)c1cc(-c2ccccc2)n(CCC(=O)Nc2ccccc2CC)c1C`, the “activity change, negative = cytotoxicity” value was 7.84%.
On the same count and under the same terms, under `O=C(Nc1nnc(S(=O)(=O)N2CCCCCC2)s1)c1cccc(Br)c1` stands 0.59%; under `CCOc1ccc(C(=O)/C=C/c2cn(CC(O)CN3CCCCCC3)c3ccccc23)cc1` (stereo unspecified), -24.6%; under `CCOc1ccccc1C(=O)NCC(c1ccc(N(C)C)cc1)N1CCCC1` (stereo unspecified), -11.6%.
`COC(=O)c1sc(NC(=O)c2csc3c2CCCC3)nc1C`: the “activity change, negative = cytotoxicity” value is -10.1%.
Still for that read-out and setting: for `O=C(CCc1ccccc1)Nc1cccc(-c2nnc(-c3ccco3)o2)c1` the value was 7.35%.
As for `Cc1ccc(NC(=O)c2nc(S(=O)(=O)Cc3cccc(C)c3)ncc2Cl)cc1`, the Potency was 17.8 µM (active).
Consider `C/C(=C\C(=O)c1cccnc1)Nc1ccc(C)c(C)c1`, for which the “activity change, negative = cytotoxicity” value is -22.1%.
With `Cc1nn2c(=O)cc(COC(=O)c3cccc(NC(=O)COc4ccccc4Cl)c3)nc2s1`, the Potency was 10 µM (active).
On to `CC(C)S(=O)(=O)c1oc(-c2ccc(F)cc2)nc1S(=O)(=O)c1ccc(F)cc1`, for which the Potency is 5.01 µM (active).
For the compound `CCOc1ccc(C(=O)Nc2ccncc2)cc1`, the “activity change, negative = cytotoxicity” value was -20.1%.
On the same count and under the same terms, under `Cc1ccc2nc(N3CCN(c4cccc(Cl)c4)CC3)c3nnnn3c2c1` stands -2.07%; under `O=C(CN1C(=O)c2cccnc2Oc2ccc(Cl)cc21)NCCc1ccccc1`, -3.47%; under `COc1c(Cl)cc(C(=O)N(Cc2ccccc2F)C2CCS(=O)(=O)C2)cc1Cl` (stereo unspecified), 0.249%.
In the case of `CCOc1ccccc1N(CC)C(=O)c1cc2ccc3cccnc3c2[nH]1`, the “activity change, negative = cytotoxicity” value was 40.2%.
Still for that read-out and setting: under `O=C(O)c1ccc(NC(=O)c2cccs2)cc1` stands -6.14%; under `Cc1ccc2oc(C(=O)Nc3ccc(S(=O)(=O)N4CCCCCC4)cc3)cc(=O)c2c1`, -1.14%.
With `COc1c2c(cc3occ(-c4ccc5c(c4)OCO5)c(=O)c13)OC(C)(C)C=C2`, the Potency is 10 µM (active).
With `COC(=O)c1sc(NC(=O)c2ccc(OC)cc2OC)nc1C`, the Potency is 0.398 µM (active).
`Cc1ccc(S(=O)(=O)c2nc(-c3ccco3)oc2SCC(=O)Nc2ccc(F)cc2)cc1`: the “activity change, negative = cytotoxicity” value was -9.87%.
With `COc1ccc(NC(=O)c2c(C)oc3c2CCCC3)cc1`, the “activity change, negative = cytotoxicity” value was 0.617%.
On to `Cc1nn2c3cc(N4CCOCC4)ccc3nc2c2ccccc12`, for which the Potency was 2 µM (active).
As to `CCOc1ccc(N(Cc2ccccc2)C(=O)c2nc(SCC)ncc2Cl)cc1`, the “activity change, negative = cytotoxicity” value was 4.15%.
Still for that read-out and setting: for `CCn1cc(C(=O)NCCc2ccccc2)c(=O)c2cc(S(=O)(=O)N3CCCCCC3)ccc21` the value was 15.6%; for `O=C(CSc1nnc(CNC(=O)c2ccccc2)n1-c1ccc(F)cc1)Nc1ccccc1F`, 2.75%.
With `CCOc1ccccc1NC(=O)c1ccc2c(c1)CCN2S(=O)(=O)c1ccc(C)cc1`, the “activity change, negative = cytotoxicity” value is 7.8%.
Regarding `Cc1c(NC(=O)C(C)(C)C)cccc1-c1nc2ccccc2s1`, the Potency was 12.6 µM (active).
Take `O=C1N(Cc2ccccc2)c2ccc(Cl)cc2C1(O)c1c[nH]c2ccccc12` (stereo unspecified): the “activity change, negative = cytotoxicity” value was 4.69%.
Regarding `Cc1ccc(C(=O)N2CCCCCC2)cc1Br`, the “activity change, negative = cytotoxicity” value was 4.16%.
The same measure, in the same setting: under `COc1ccc(C2CC(=O)N(Cc3ccccc3C)c3c2c(C)nn3-c2nc(C)cc(C)n2)c(OC)c1` (stereo unspecified) stands -0.383%; under `CCN(CC)S(=O)(=O)c1cccc(C(=O)Nc2ccccc2)c1`, -19.7%.
`O=C(O)CSCc1nc2ccccc2s1`: the “activity change, negative = cytotoxicity” value was -0.888%.
The same measure, in the same setting: for `Cc1c(CNC(C)c2ccccc2)c(C(=O)O)c(C)n1Cc1c(F)cccc1Cl` (stereo unspecified) the value was 9.47%; for `O=C(NCc1ccc(F)cc1)c1ccc(Cn2c(SCc3ccc(F)cc3)nc3cccnc32)cc1`, -25.6%.
With `CN(C)c1ccc(-c2nc(NCCN3CCOCC3)c3ccccc3n2)cc1`, the Potency was 12.6 µM (active).
On to `Cc1ccccc1N1CC(c2nc3ccccc3[nH]2)CC1=O` (stereo unspecified), for which the “activity change, negative = cytotoxicity” value was 8.66%.
With `Cc1ccc(-c2cnc(NCc3ccc(C(C)C)cc3)n2C)cc1`, the “activity change, negative = cytotoxicity” value was -10.2%.
